Results from PubChem BioAssay.
For part of these data: Measured potencies and affinities stand elsewhere. Calls of active or inactive are those of the source.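 The calls were made as follows, unless noted: active = earlier screen potentiator hit that boosts the TRPC4 ion channel at some dose, with a dose response; inactive = no potentiation, no dose response, or not a prior hit.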

Key:
[1] = tested on: TRPC4 beta (transient receptor potential cation channel C4), mouse; assay: TRPC4 cation channel opening, retest – cell-based, Fluo4 calcium, HEK293 TRPC4beta/mu-opioid, duplicates, 10 µM, confirmation (AID 2426;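 active = fluorescence ratio normalized to control raised more than 50% in primary screen plus both repeat runs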); conditions: Fluo4 calcium fluorescence, at 10 µM; hits give high values
[2] = tested on: transient receptor potential cation channel C4 beta (TRPC4), mouse; assay: TRPC4 cation channel opening, second retest – cell-based, second round, Fluo4, HEK293 TRPC4beta/mu-opioid, 1 µM, confirmation (AID 2461;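 active = primary screen active and over 50% activation in each of two duplicate runs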); conditions: Fluo4 calcium fluorescence, at 1 µM; hits give high values
[3] = tested on: TRPC4 (transient receptor potential cation channel C4 beta), mouse; assay: potentiation of DAMGO EC20 TRPC4 response – cell-based, second round, Fluo-4, HEK293 TRPC4beta/mu-opioid, 1 µM, confirmation (AID 2554;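 active = primary screen hit whose fluorescence ratio, in both repeats, exceeds the weak agonist control mean by 3 SD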); conditions: DAMGO EC20, Fluo-4 calcium flux, at 1 µM; hits give high values
[4] = tested on: TRPC4 beta (transient receptor potential cation channel C4), mouse; assay: potentiation of DAMGO EC20 TRPC4 response – cell-based, Fluo-4, HEK293 TRPC4beta/mu-opioid, confirmation (AID 2555;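 active = primary screen hit whose calcium fluorescence ratio, in both repeats, exceeds the weak agonist control mean by 3 SD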); conditions: DAMGO EC20, Fluo-4 calcium flux, at 10 µM; hits give high values
[5] = biological target: Short transient receptor potential channel 4 (Mus musculus) (UniProt Q9QUQ5); assay: blockers of DAMGO-evoked TRPC4 calcium flux – cell-based, Fluo4, HEK293 TRPC4beta/mu-opioid, confirmation (AID 2636;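 active = calcium signal cut by more than 3 SD below the full-agonist control yet still positive, in both repeats and the earlier primary screen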); conditions: at 10 µM; hits give high values
[6] = biological target: Short transient receptor potential channel 4 (Mus musculus) (UniProt Q9QUQ5); assay: blockers of DAMGO-evoked TRPC4 calcium flux – cell-based, second round, Fluo4, HEK293 TRPC4beta/mu-opioid, 1 µM, confirmation (AID 2637;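 active = calcium signal ratio cut to more than 3 SD under the fully stimulated control mean yet still positive, in both repeats and the primary screen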;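 as to inhibition: percent of integrated ratio relative to wells lacking test compound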); conditions: at 1 µM; hits give high values
[7] = biological target: Short transient receptor potential channel 4 (Mus musculus) (UniProt Q9QUQ5); assay: calcium entry via TRPC4 opening agents – cell-based, HEK293 TRPC4/mu-opioid, Fluo-4 calcium, dose response (AID 434937;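 active = primary screen activator hit with a dose response curve and TRPC4 channel activation at any tested dose; inactive = no activation, no dose response, or not a primary hit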)
[8] = biological target: Short transient receptor potential channel 4 (Mus musculus) (UniProt Q9QUQ5); assay: potentiation of DAMGO-evoked TRPC4 calcium signal – cell-based, HEK293 TRPC4/mu-opioid, Fluo-4 calcium, EC20 DAMGO, dose response (AID 434941);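 also: calcium entry triggered by an EC20 dose of DAMGO at the co-expressed mu-opioid receptor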
[9] = biological target: Short transient receptor potential channel 6 (Mus musculus) (UniProt Q61143); assay: TRPC6 blockade by TRPC4 inhibitor hits – cell-based, HEK293, membrane potential dye, duplicate, selectivity assay for TRPC4 inhibitor project, confirmation (AID 434948;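 active = active in primary screen and both duplicates, each dropping signal beyond three positive-control SD with fluorescence still positive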); conditions: HEK293 TRPC6, membrane potential dye fluorescence, at 10 µM, stimulated with maximal-effect acetylcholine; hits give high values
[10] = biological target: Short transient receptor potential channel 6 (Mus musculus) (UniProt Q61143); assay: TRPC6 opening by TRPC4 activator hits – cell-based, HEK293, membrane potential dye, duplicate, selectivity assay for TRPC4 activator project, confirmation (AID 434950;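 active = membrane potential signal rise above negative control mean plus 3 SD in both duplicates, also active in the earlier TRPC4 screen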;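 as to activation: 0% = buffer only wells and 100% = acetylcholine maximal-effect wells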); conditions: HEK293 TRPC6, membrane potential fluorescence, at 10 µM; activation: hits give high values; outcome: activation
[11] = biological target: Short transient receptor potential channel 6 (Mus musculus) (UniProt Q61143); assay: positive modulators of mouse TRPC6 channel – HEK293 cells, membrane potential dye, duplicate, selectivity assay for TRPC4 potentiator project, confirmation (AID 434952;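 active = compound raising the membrane signal above positive-control mean plus 3 SD in both repeats, and a primary screen hit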); conditions: HEK293 TRPC6, membrane potential dye fluorescence, at 10 µM, maximal acetylcholine added after compound; hits give high values
[12] = biological target: Short transient receptor potential channel 4 (Mus musculus) (UniProt Q9QUQ5); assay: calcium flux activators in TRPC4/5HT1a cells, counter-screen for TRPC4 activator project, cell-based, second counter screen, HEK293 TRPC4/5HT1a, Fluo-4 (AID 434977;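 active = calcium signal rise above buffer-control mean plus 5 SD in both duplicates, and also a hit in the primary screen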); conditions: Fluo-4 calcium flux, at 10 µM; hits give high values
[13] = serotonin-gated TRPC4 signal block – cell-based, second counter screen, HEK293 TRPC4/5HT1a, Fluo-4, counter-screen for TRPC4 inhibitor project, confirmation (AID 434978;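 active = primary screen active whose calcium signal fell more than 3 SD beyond the full-serotonin control mean in both duplicate plates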;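 as to outcome: serotonin given first at submaximal then at maximal dose after compound preincubation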); conditions: Fluo-4 calcium flux, at 10 µM, serotonin added to trigger calcium flux; hits give high values
[14] = tested on: TRPC4 (mouse), co-expressed with 5HT1a in HEK293; assay: enhancement of serotonin-evoked TRPC4 response – cell-based, second counter screen, HEK293 TRPC4/5HT1a, Fluo-4, counter-screen for TRPC4 potentiator project, confirmation (AID 434979;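 active = signal rise over 3 SD above mean of control wells given weak agonist, in both repeats and first screen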); conditions: Fluo-4 calcium flux, at 10 µM, serotonin added at its EC20 dose; hits give high values
[15] = nonspecific calcium rise without TRPC4 – cell-based, HEK293 mu-opioid receptor line, counter-screen for TRPC4 activator project, confirmation (AID 449723;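 active = hit in primary screen, with calcium signal over 5 SD above buffer well mean in both duplicates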;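 also: counter screen cells carry the mu-opioid receptor alone and lack TRPC4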); conditions: HEK293 mu-opioid cells, Fluo-4 calcium fluorescence, at 10 µM; hits give high values
[16] = nonspecific potentiation of DAMGO calcium response – cell-based, HEK293 mu-opioid receptor line, counter-screen for TRPC4 allosteric potentiator project, confirmation (AID 449724;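 active = calcium signal rise more than 3 SD above the low-dose agonist control mean, in both duplicate plates and the primary screen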); conditions: HEK293 mu-opioid receptor cells, Fluo-4 calcium flux, at 10 µM, compound added before EC20 DAMGO stimulus; hits give high values

Short transient receptor potential channel 4 (Mus musculus), sequence (Q9QUQ5 whole entry, looked up): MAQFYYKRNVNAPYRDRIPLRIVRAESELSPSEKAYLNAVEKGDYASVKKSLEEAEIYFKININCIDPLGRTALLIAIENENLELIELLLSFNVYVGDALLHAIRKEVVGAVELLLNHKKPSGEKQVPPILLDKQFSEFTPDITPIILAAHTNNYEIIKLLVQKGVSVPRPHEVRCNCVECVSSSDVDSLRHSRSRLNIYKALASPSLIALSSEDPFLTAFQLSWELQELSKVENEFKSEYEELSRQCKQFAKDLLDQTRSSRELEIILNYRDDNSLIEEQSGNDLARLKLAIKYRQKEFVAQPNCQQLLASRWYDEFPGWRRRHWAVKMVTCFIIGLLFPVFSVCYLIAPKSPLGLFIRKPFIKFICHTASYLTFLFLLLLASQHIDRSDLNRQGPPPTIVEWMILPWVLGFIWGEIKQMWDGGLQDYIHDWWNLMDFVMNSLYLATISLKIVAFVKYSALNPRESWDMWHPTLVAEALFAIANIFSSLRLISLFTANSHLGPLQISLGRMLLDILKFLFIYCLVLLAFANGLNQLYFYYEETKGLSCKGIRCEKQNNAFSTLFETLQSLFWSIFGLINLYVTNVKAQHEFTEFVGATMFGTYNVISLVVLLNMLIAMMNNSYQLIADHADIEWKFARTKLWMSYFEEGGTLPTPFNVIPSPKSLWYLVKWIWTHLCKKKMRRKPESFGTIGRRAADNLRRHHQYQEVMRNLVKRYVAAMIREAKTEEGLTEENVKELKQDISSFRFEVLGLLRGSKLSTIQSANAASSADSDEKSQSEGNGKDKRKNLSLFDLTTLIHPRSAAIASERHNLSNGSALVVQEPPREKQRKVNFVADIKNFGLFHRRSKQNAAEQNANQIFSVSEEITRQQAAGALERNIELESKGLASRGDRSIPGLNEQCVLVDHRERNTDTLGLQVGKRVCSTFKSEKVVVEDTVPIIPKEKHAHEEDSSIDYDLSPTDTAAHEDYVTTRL
Short transient receptor potential channel 6 (Mus musculus), sequence (Q61143 whole entry, looked up): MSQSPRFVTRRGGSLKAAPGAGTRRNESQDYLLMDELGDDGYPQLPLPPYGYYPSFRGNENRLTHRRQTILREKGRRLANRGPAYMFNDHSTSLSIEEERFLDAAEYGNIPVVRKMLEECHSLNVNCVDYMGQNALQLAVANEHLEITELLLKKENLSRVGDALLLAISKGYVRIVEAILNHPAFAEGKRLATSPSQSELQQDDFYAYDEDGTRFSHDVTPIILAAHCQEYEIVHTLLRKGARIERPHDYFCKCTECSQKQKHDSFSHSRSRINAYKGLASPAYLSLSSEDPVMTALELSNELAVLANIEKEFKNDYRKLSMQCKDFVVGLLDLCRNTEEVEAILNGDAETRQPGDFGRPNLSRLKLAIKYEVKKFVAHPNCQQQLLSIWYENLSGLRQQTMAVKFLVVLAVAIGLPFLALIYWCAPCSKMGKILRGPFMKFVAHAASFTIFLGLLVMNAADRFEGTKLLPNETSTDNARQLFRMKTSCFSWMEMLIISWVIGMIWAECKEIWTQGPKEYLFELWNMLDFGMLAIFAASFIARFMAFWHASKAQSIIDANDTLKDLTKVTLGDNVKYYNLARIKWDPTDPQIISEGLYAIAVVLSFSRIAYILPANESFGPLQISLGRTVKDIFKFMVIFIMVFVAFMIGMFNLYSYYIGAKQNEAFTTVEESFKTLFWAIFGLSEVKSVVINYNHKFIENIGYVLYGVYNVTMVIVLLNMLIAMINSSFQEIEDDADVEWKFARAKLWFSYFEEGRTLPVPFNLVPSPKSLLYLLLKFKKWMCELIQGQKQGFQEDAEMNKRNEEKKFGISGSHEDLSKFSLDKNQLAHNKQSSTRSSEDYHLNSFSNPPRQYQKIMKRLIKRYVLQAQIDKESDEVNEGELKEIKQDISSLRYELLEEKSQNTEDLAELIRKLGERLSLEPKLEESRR

COc1ccc2nc(C)cc(NCc3ccc(F)cc3)c2c1
active: inhibition [5] 84% | inhibition [9] 56%
inactive: outcome [1] | outcome [2] | outcome [3] | outcome [4] | outcome [6] | outcome [7] | outcome [8] | outcome [10] | outcome [11] | outcome [12] | outcome [13] | outcome [14] | outcome [15] | outcome [16]

Cc1c(N(C)S(=O)(=O)c2cc(C(=O)NCC3CCCO3)ccc2Cl)c(=O)n(-c2ccccc2)n1C (stereo not given)
inactive: outcome [1] | outcome [2] | outcome [3] | outcome [4] | outcome [7] | outcome [8] | outcome [9] | outcome [10] | outcome [11] | outcome [12] | outcome [13] | outcome [14] | outcome [15] | outcome [16]
active: inhibition [5] 84% | inhibition [6] 45%

Cc1ccc2c(c1)N(C(=O)CCC(=O)Nc1ccccc1Cl)CC(C)O2 (stereo not given)
active: inhibition [5] 73%
inactive: outcome [1] | outcome [2] | outcome [3] | outcome [4] | outcome [6] | outcome [7] | outcome [8] | outcome [9] | outcome [10] | outcome [11] | outcome [12] | outcome [13] | outcome [14] | outcome [15] | outcome [16]

NC(=O)c1nsc(C(=O)N(Cc2ccccc2Cl)C(C(=O)NCC2CCCO2)c2ccc(O)cc2)c1N (stereo not given)
inactive: outcome [1] | outcome [2] | outcome [3] | outcome [4] | outcome [6] | outcome [7] | outcome [8] | outcome [9] | outcome [10] | outcome [11] | outcome [12] | outcome [14] | outcome [15] | outcome [16]
active: inhibition [5] 90% | inhibition [13] 28.6%

Nc1c2c(nc3ccccc13)CCC2
active: inhibition [5] 97% | inhibition [6] 44% | inhibition [9] 16.5% | inhibition [13] 29.6%
inactive: outcome [1] | outcome [2] | outcome [3] | outcome [4] | outcome [7] | outcome [8] | outcome [10] | outcome [11] | outcome [12] | outcome [14] | outcome [15] | outcome [16]

Cc1nc2scc(-c3ccccc3)c2c(=O)n1N=C1C=CC(=O)C=C1
active: inhibition [5] 69% | inhibition [13] 21%
inactive: outcome [1] | outcome [2] | outcome [3] | outcome [4] | outcome [6] | outcome [7] | outcome [8] | outcome [9] | outcome [10] | outcome [11] | outcome [12] | outcome [14] | outcome [15] | outcome [16]

O=C(NCCCN1CCOCC1)c1ccc(NC(=O)C2COc3ccccc3O2)cc1 (stereo not given)
active: activation [10] 49.5%
inactive: outcome [1] | outcome [2] | outcome [3] | outcome [4] | outcome [5] | outcome [6] | outcome [7] | outcome [8] | outcome [9] | outcome [11] | outcome [12] | outcome [13] | outcome [14] | outcome [15] | outcome [16]

CN(Cc1ccccc1)C(=O)CSc1nnc(-c2ccco2)n1-c1ccccc1
active: inhibition [5] 71% | inhibition [6] 43%
inactive: outcome [1] | outcome [2] | outcome [3] | outcome [4] | outcome [7] | outcome [8] | outcome [9] | outcome [10] | outcome [11] | outcome [12] | outcome [13] | outcome [14] | outcome [15] | outcome [16]

CNC(=O)COc1ccc2oc3c(c2c1)CCCC3
active: inhibition [5] 74% | inhibition [6] 49% | inhibition [13] 31.4%
inactive: outcome [1] | outcome [2] | outcome [3] | outcome [4] | outcome [7] | outcome [8] | outcome [9] | outcome [10] | outcome [11] | outcome [12] | outcome [14] | outcome [15] | outcome [16]

COCCn1c(SCc2ccc(F)cc2)nc2ccccc2c1=O
active: inhibition [5] 96% | inhibition [13] 21.6%
inactive: outcome [1] | outcome [2] | outcome [3] | outcome [4] | outcome [6] | outcome [7] | outcome [8] | outcome [9] | outcome [10] | outcome [11] | outcome [12] | outcome [14] | outcome [15] | outcome [16]

Cc1ccc(C)c2[nH]c(=O)c(CN(CC3CCCO3)C(=S)NCc3ccco3)cc12 (stereo not given)
inactive: outcome [1] | outcome [2] | outcome [3] | outcome [4] | outcome [6] | outcome [7] | outcome [8] | outcome [9] | outcome [10] | outcome [11] | outcome [12] | outcome [14] | outcome [15] | outcome [16]
active: inhibition [5] 79% | inhibition [13] 37.5%

Brc1ccc(CN2C3=NCCCN3c3ccccc32)cc1
active: inhibition [5] 96% | inhibition [6] 75% | inhibition [13] 9.36%
inactive: outcome [1] | outcome [2] | outcome [3] | outcome [4] | outcome [7] | outcome [8] | outcome [9] | outcome [10] | outcome [11] | outcome [12] | outcome [14] | outcome [15] | outcome [16]

CN(CC1CCCN(CCc2cccc(C(F)(F)F)c2)C1)C(=O)c1cc2ccccc2o1 (stereo not given)
inactive: outcome [1] | outcome [2] | outcome [3] | outcome [4] | outcome [6] | outcome [7] | outcome [8] | outcome [9] | outcome [10] | outcome [11] | outcome [12] | outcome [14] | outcome [15] | outcome [16]
active: inhibition [5] 85% | inhibition [13] 1.18%

CCCN(c1nc(C)cc(OC)n1)S(=O)(=O)c1ccccc1
active: inhibition [5] 59% | inhibition [13] 25.2%
inactive: outcome [1] | outcome [2] | outcome [3] | outcome [4] | outcome [6] | outcome [7] | outcome [8] | outcome [9] | outcome [10] | outcome [11] | outcome [12] | outcome [14] | outcome [15] | outcome [16]

COc1ccc(/C=C2\SC(=S)N(C(Cc3ccccc3)C(=O)O)C2=O)cc1 (stereo not given)
active: inhibition [5] 88% | inhibition [13] 32.2%
inactive: outcome [1] | outcome [2] | outcome [3] | outcome [4] | outcome [6] | outcome [7] | outcome [8] | outcome [9] | outcome [10] | outcome [11] | outcome [12] | outcome [14] | outcome [15] | outcome [16]
